# HCV inhibitor: HCV inhibition; Huh7.5.1 HCVcc-Cre infection, luciferase reporter, 44 h; Potency, µM (titrated, usually from 41.8 µM), without a hit: at the top dose activity change, negative = inhibition, most hits filed as inhibitors; 3.4% of 340,000 active; AID 651820; further: potency means the concentration at half of the fitted maximal effect
#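 Compounds are dispensed onto cells plated 4 h earlier at 1,000 per well, with HCVcc-Cre virus (about 0.5 moi) added next. Following 44 h of culture, luminescent signal is measured for 15 sec after 15 min with substrate at room temperature.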
# HCMV antiviral: human cytomegalovirus inhibition | 4.5% of 410,000 active | HFF cells, HCMV-luciferase reporter, 72 h; active compounds read low | activity change, negative = inhibition, % at 57.5 µM | AID 1259415; in the data active means activity change below about -60%; inconclusive means no clear call, values can overlap the other calls; inactive means above about -39%
#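 Two-dose cell screen: HFF monolayers treated with compounds and infected with luciferase-expressing HCMV at 1 PFU/cell, 72 h at 37C, then lysed for luciferase measurement.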
# Pf growth 48h: inhibits P. falciparum growth in the first generation, 48 h | P. falciparum luciferase growth in erythrocytes, 48 h | Potency, µM (top dose mostly 28.7 µM), for the others: top-dose activity change, negative = inhibition, actives largely listed as inhibitors | 5.9% of 310,000 active | AID 504832; further: potency means the concentration at half of the fitted maximal effect
#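 Erythrocytes infected with P. falciparum carrying an integrated firefly luciferase reporter (2% hematocrit, 0.1% parasitemia final) were exposed to compounds in RPMI 1640 with 0.5% Albumax at 37 C, 5% CO2. Growth inhibition was scored as reduced luminescence.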
# Pf growth 96h: P. falciparum growth inhibition at 96 hours; P. falciparum luciferase reporter growth, 96 h; Potency, µM (highest dose often 28.7 µM), for the others: at the highest dose activity change, negative = inhibition, most hits filed as inhibitors; 6.9% of 320,000 active; AID 504834; further: potency means the concentration at half of the fitted maximal effect
#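 Delayed-death screen, second-generation endpoint: infected erythrocytes, 2% hematocrit, 0.05% parasitemia final; 96 hours at 37 C, 5% CO2; luciferase detection reagent; luminescence decrease equals reduced growth.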
# Numbers without * were called inactive; ? = inconclusive; / = no result shown; [ ] = dose if it differs, or a comment. Sampled rows, rich in hits. Any-hit rate of the full collection: about 13%. Unless noted, the call rests on the fitted dose curve; in most records, active means well fitted inhibition curve with a large enough effect; inconclusive means small, poorly fitted or top-dose-only effect, or another doubt; inactive means no such curve, though single readings can be large or run the other way. On the % scale 0 is the no-effect control and ±100 the full control effect.
SMILES,HCV inhibitor,HCMV antiviral,Pf growth 48h,Pf growth 96h
CCOc1ccc(NC(=O)c2ccco2)cc1S(=O)(=O)N1CCCC1,1%,-7,?,?
O=C(NCc1cccc(F)c1)C1CCCN(C(=O)N2CCOc3ccccc32)C1 (configuration not stated),/,-27,/,/
COc1ccc(C(C)(C)C)cc1N1C(=O)[C@@H]2CSCCS(=O)(=O)N2C1=O,/,-12,/,/
Cn1c(N2CCOCC2)c(/C=N/OC(=O)c2ccc(F)cc2)c2ccccc21,3.5µM*,-95*,1.3µM*,1µM*
COc1cc(/C=N/Nc2nc(-c3ccc(S(=O)(=O)N(C)C)cc3)cs2)ccc1O,?,-65*,2.1µM*,8.3µM*
COc1cc(Nc2nc(SCc3cccc(Cl)c3)nc3ccccc23)cc(OC)c1,/,15,/,/
CCCNC(=O)N1CC(=O)N2[C@H](CO)[C@@H](c3ccc(Br)cc3)[C@@H]2C1,/,8,/,/
CC(C)CCC(CCNCc1ccccn1)c1ccc(Cl)cc1 (configuration not stated),-29%,-2,3.3µM*,3.3µM*
CCCNC(=S)N1CCN(C(c2ccccc2)c2ccccc2)CC1,-13%,-35,?,?
COc1ccc(NC(=O)c2c(NCc3ccc(C)o3)sc3c2CCC(C)C3)c(OC)c1 (configuration not stated),/,-35,/,/
COc1ccc(O)c(/C=N/Nc2nc(C)cc(-c3ccccc3)n2)c1,4µM*,-26,/,/
Cc1c(CNC2CCCCCC2)c(C(=O)O)c(C)n1Cc1c(F)cccc1Cl,/,-1,/,/
CCOc1cc(N2CCOCC2)c(OCC)cc1NC(=O)Cc1cccc(OC)c1,-14%,-13,?,?
COc1cccc(CNC(=O)Cn2ncn3nc(-c4cccs4)cc3c2=O)c1OC,/,10,/,/
Cc1ccc2occ(CC(=O)Nc3ccc(S(=O)(=O)N4CCC(C)CC4)cc3)c2c1,/,-4,/,/
COc1ccc(Cl)cc1NC(=O)CSc1nc2c([nH]c3ccccc32)c(=O)n1-c1ccccc1,/,35,/,/
Cc1cc(C)n(-c2ccc(NC(=O)C3CCN(Cc4cc(C)c(C)o4)CC3)cc2)n1,-21%,-28,?,-2%
CC(=O)N1c2ccccc2CC1C(=O)N1CCN(c2cccc(C)c2C)CC1 (configuration not stated),/,7,/,/
COc1ccccc1/C=C/C=N/NC(=O)c1ccco1,-6%,11,12µM*,?
CCN(CC(=O)Nc1ccc(OC)c(OC)c1)CC(=O)Nc1ccccc1C(F)(F)F,-27%,-29,0%,-20%
Cc1ccc(S(=O)(=O)Oc2cccc(N3C(=O)C4CC=CCC4C3=O)c2)cc1 (configuration not stated),2%,-5,?,?
COc1ccc(/C=N/N2CCOCC2)cc1OCc1ccccc1,1%,?,22%,8%
COC(=O)c1ccccc1NC(=O)c1ccc(NS(C)(=O)=O)cc1,11µM*,72,19%,/
CCCCNC(=S)N1CCN(C(c2ccccc2)c2ccccc2)CC1,?,-2,10µM*,17%
COc1ccc(C2CC(c3ccccc3)=NN2c2ccc(N)cc2)cc1 (configuration not stated),-11%,19,?,?
SMILES,HCV inhibitor,HCMV antiviral,Pf growth 48h,Pf growth 96h
Cc1ccccc1Cc1c(C)nc2c(C(=O)N3CCN(Cc4ccc5c(c4)OCO5)CC3)cnn2c1C,14µM*,?,/,/
O=C(CCCc1ccccc1)NC1CC(=O)N(c2ccc(Cl)cc2)C1 (configuration not stated),/,57,/,/
CC(C)CNS(=O)(=O)c1ccc(CCC(=O)Nc2cc(Cl)ccc2Oc2ccccc2)cc1,?,28,/,4.1µM*
CC(=O)c1ccc(N2CCN(c3ncnc4onc(C)c34)CC2)cc1,/,-37,/,/
CC(=O)Nc1ccc(S(=O)(=O)Nc2cccc(-c3ccc4nncn4n3)c2)cc1,2%,30,-26%,2.1µM*
CCOC(=O)C(NC(=O)c1ccccc1F)(Nc1cc(C)on1)C(F)(F)F (configuration not stated),11%,-94*,10%,?
Nc1nonc1-c1noc(CCCCCN2C(=O)c3ccccc3C2=O)n1,-3%,31,40%,13µM*
Cc1ccc(-c2csc(NC(=O)CN3CCOCC3)n2)cc1,?,?,-6%,-2%
COc1ccc(NS(=O)(=O)c2cc(NC(=O)c3cnc(C)cn3)ccc2N2CCCC2)cc1,?,-65*,?,?
O=C(Nc1ccc(S(=O)(=O)N2CCCC2)cc1)c1ccc(OCC2CCCO2)cc1 (configuration not stated),11µM*,-88*,?,?
COc1ccc(-c2noc(CCC(=O)NC3CCCCC3)n2)cc1,?,15,25%,12µM*
COc1ccc(-n2c(SCc3ccccc3F)nc3c([nH]c4ccccc43)c2=O)cc1,/,-5,/,/
COc1ccc(C(=O)C=Cc2ccc(OCc3ccccc3)c(OC)c2)cc1OC,/,-8,/,/
CCOC(=O)/C=c1\s/c(=C\c2c(OC)ccc3ccccc23)c(=O)n1CC(=O)NCC1CCCO1 (configuration not stated),?,-95*,?,/
CC(=O)c1cn(Cc2ccccc2C#N)c2ccccc12,2.5µM*,-65*,-8%,?
O=C(CSc1ccc2ccccc2c1)N1CCN(c2ccc(O)cc2)CC1,-22%,-78*,6%,3%
Cc1cccc(C(=O)N2CCc3cc(-c4nc(NC(=O)CN5CCCC5)sc4C)ccc32)c1,13µM*,1,?,17%
Cc1cccc(-c2nc3scc(CCNS(=O)(=O)c4ccc(F)cc4C)n3n2)c1,/,19,/,/
O=C(N/N=C/c1ccccc1)c1ccco1,-2%,56,76%,40%
c1cnc(N2CCN(c3ncc4c(n3)CCNC4)CC2)nc1,/,16,/,/
CCN(CC)S(=O)(=O)c1cccc(N=Nc2sc(N)nc2C)c1,-2%,-23,-10%[0.00184 µM],12µM*
COc1c(C)cc(C(=O)C2CCCN(C(=O)c3cccc(F)c3)C2)cc1C (configuration not stated),-30%,39,18%,?
CC(C)(CNC(=O)c1sc2cc(F)ccc2c1Cl)N1CCOCC1,11µM*,?,-14%,?
Cc1ccc(/C=C2\SC(=S)N(CCCC(=O)Nc3ccccn3)C2=O)cc1,?,-104*,?,10µM*
CCOc1ccc2nc(SCC(=O)Nc3ccc(S(=O)(=O)N4CCCC4)cc3)c(C)cc2c1,?,-2,?,?
Cc1cccc(OCCCC(=O)Nc2nnc(C3CCCO3)s2)c1C (configuration not stated),-7%,80,21%,-1%
Cc1ccc(S(=O)(=O)/N=C2\CN(C)C(=O)N2C)cc1,15%,-13,5%,4.7µM*

# High-throughput results deposited in PubChem by National Center for Advancing Translational Sciences (NCATS).
